# The panel holds about 79,000 compounds, 15% with a hit somewhere; the sample as a whole holds those more often. Calls of active or inactive are those of the source. No stated cut-off is given here; in the data, active means growth inhibition above about 70%; inactive means the rest.
# Assay: NCI Yeast Anticancer Drug Screen. Data for the mlh1 rad18 strain (AID 175)
# Details: S. cerevisiae mlh1 rad18 strain growth inhibition; at 50.0 µM; hits give high values
# Method: Growth inhibition of yeast strains with defined genetic alterations is measured as a screen for potential anti-cancer activity. Selected strains with alterations in DNA damage repair or cell cycle control were exposed to compounds and growth inhibition was measured relative to vehicle treated controls. The strain used in this assay is mlh1 rad18
row,SMILES,growth inhibition
1,CC1(C)N=C(N)N=C(N)N1c1cccc(OCCCOc2ccc([N+](=O)[O-])cc2)c1,-26.4% (inactive)
2,CC(=O)Nc1ccc(C(F)(F)F)cc1,13.2% (inactive)
3,Nc1ccc(S(=O)(=O)Nc2nc(CN3CCCCC3)cs2)cc1,-7.85% (inactive)
4,COc1ccc2c(c1)CCCN2c1ccc(N=C(N)N)cc1,16.5% (inactive)
5,OC1c2ccccc2OC2(N3CCCC3)CCCCC12 (stereo not given),1.2% (inactive)
6,CC1=NN(C(=O)c2ccccc2)C(=O)C1N=Nc1ccc([N+](=O)[O-])cc1 (stereo not given),-3.35% (inactive)
7,O=C(O)C(Sc1ccccc1)c1ccccc1 (stereo not given),-21.6% (inactive)
8,CCC1(CC)C(=O)C(CC)(CC)C1=O,6.55% (inactive)
9,COCCCCCOC,1.55% (inactive)
10,CN(C)c1ccccc1CCCCCBr,3.75% (inactive)
11,CC(C)(C)C(=O)Oc1ccc(/C=C/C(=O)c2ccc(OC(=O)C(C)(C)C)cc2)cc1,-24.4% (inactive)
12,CNC(=O)n1cnc(N)n1 (tested in a mixture with another compound),13% (inactive)
13,O=S(=O)(O)c1ccccc1O,1.95% (inactive)
14,Nc1cc(Cc2ccccc2)ccc1O,46.7% (inactive)
15,Cc1ccc(NC(=O)NCCCCCCNC(=O)Nc2ccc(C)cc2)cc1,-17.9% (inactive)
16,CC1=NN(c2ccccc2)C(N)C1 (stereo not given),13.2% (inactive)
17,CCOC(=O)CNCc1cccc(Cl)c1,24.2% (inactive)
18,O=C(O)CCCc1ccc(N(CCO)CCO)cc1,19% (inactive)
19,COc1ccc(-c2nc(N)nc3c2CN(CCCC(=O)O)C3=O)cc1,-10.4% (inactive)
20,O=C(O)CCC1COc2ccccc2O1 (stereo not given),-9.35% (inactive)

row,SMILES,growth inhibition
1,NC(=O)NC(=O)c1ccccc1,-7.55% (inactive)
2,CN(CC(=O)O)C(=N)N,-9.2% (inactive)
3,CCCc1cc(=O)oc2c(C=O)c(O)cc(O)c12,46.5% (inactive)
4,COCCOCCOCCC(=O)NC1CC2CCC1(C)C2(C)C (stereo not given),15.4% (inactive)
5,CC(NC(CC12CC3CC(CC(C3)C1)C2)C(N)=O)c1ccccc1 (stereo not given),-18.4% (inactive)
6,Nc1cccc(=O)[nH]1,-3.85% (inactive)
7,O=c1[nH]c(=O)n(C2CC(O)C(CO)O2)cc1OCC1CCCCC1 (stereo not given),-19.9% (inactive)
8,CCOc1c(N=Nc2ccc(Br)cc2)c(C)nn1C(N)=S,45% (inactive)
9,CCOC(=O)C(=CNC(=S)Nc1ccc(OCC)cc1)C(=O)OCC,6.05% (inactive)
10,COc1cc(C2NCCC(c3ccccc3)(c3ccccc3)N2)cc(OC)c1OC (stereo not given),5.5% (inactive)
11,O=C(OCc1ccc(Cl)cc1Cl)OCc1ccc(Cl)cc1Cl,37.4% (inactive)
12,Cc1onc(-c2ccccc2Cl)c1-c1nc2ccccc2c(=O)o1,93.5% (active)
13,CCCCC(=O)c1cc2ccccc2c2ccccc12,6.3% (inactive)
14,CCOC(=O)c1c(C#N)c2cnn(-c3ccccc3)c2n2cccc12,36.1% (inactive)
15,CCCCCC1=CC(=O)C=C(OC)C12C(=O)Oc1cc(O)c(C(=O)O)c(CCCCC)c12 (stereo not given),33.8% (inactive)
16,CCCCc1c2c(nc3c1CCC/C3=C\c1ccccc1)C(=O)CCC2,18.1% (inactive)
17,CCCc1ncc(C[n+]2ccccc2C)c(N)n1,8.25% (inactive)
18,O=C(O)c1ccc(O)cn1,2.55% (inactive)
19,CCCC(=O)OCC1OC(n2cc(F)c(=O)[nH]c2=O)C(F)C1OC(=O)CCC (stereo not given),-7.25% (inactive)
20,O=C(NC(=S)Nc1cccc(Cl)c1)c1ccccc1,12.4% (inactive)

# Source: PubChem BioAssay (NCI)
